# This is a sample that favours compounds with a hit; in the whole collection about 1% have one here.
# BAP1 block – inhibitors of BAP1 deubiquitinase, primary screen, biochemical, Ub-AMC fluorescence, kinetic; recombinant BAP1, Ub-AMC hydrolysis fluorescence kinetic; stronger effect = lower value; 72,000 compounds, 0.48% hits; Ubiquitin carboxyl-terminal hydrolase BAP1 (Homo sapiens), Q92560; calls only at 20 µM;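 active = activity remaining at or below 50% of control, provided the compound also passes the data quality filters; inactive = the rest, including low values that fail the filters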
# DUSP1 inh – MKP-1 phosphatase inhibitors, primary screen, biochemical, in vitro. recombinant MKP-1, OMFP hydrolysis fluorescence. inhibition, %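 (compounds tested at a single concentration somewhere between 10 and 100 µM)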. Dual specificity protein phosphatase 1 (Homo sapiens), P28562. 65,000 compounds, 0.15% hits;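 active = inhibition above about 50%, limit read from the data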
# Target sequence (P28562 whole entry, looked up): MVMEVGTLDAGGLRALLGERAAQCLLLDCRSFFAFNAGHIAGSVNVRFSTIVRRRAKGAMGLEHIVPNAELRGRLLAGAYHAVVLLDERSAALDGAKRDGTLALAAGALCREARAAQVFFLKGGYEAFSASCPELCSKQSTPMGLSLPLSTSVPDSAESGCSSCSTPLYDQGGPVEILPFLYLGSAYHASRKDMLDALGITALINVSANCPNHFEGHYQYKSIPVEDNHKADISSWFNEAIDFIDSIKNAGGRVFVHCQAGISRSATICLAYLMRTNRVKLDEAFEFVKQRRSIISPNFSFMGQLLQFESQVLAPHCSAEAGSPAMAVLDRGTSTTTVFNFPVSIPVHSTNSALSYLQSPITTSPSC
# Cdc25B inh – inhibitors of Cdc25B phosphatase catalytic domain, primary screen, biochemical, OMFP fluorescence; recombinant Cdc25B, OMFP fluorescence Ex485/Em525; inhibition, %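 (compounds tested at 10 µM final in the well)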; 65,000 compounds, 0.1% hits; in the data active = inhibition above about 50%
# Hsp90 inh – tumor Hsp90 inhibitors, primary screen, cell lysate, fluorescence polarization, NCI-N417 lysate; inhibition, % at 30 µM; AID 429, 2006; 64,000 compounds, 0.35% hits; Cy3B-geldanamycin FP displacement; Heat shock protein HSP 90-alpha (Homo sapiens), P07900;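 active = inhibition above 50%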
# Redox 05 DTT – redox cycling H2O2 generation, 0.5 mM DTT, dose response, artefact control, biochemical, Cdc25B catalytic domain. shares compounds with Cdc25B inh. AID 682, 2007. EC50, µM. 30 compounds, 50% hits. cell-free redox cycling H2O2 generation; in the data active = EC50 below about 30 µM
# Redox H2O2 1DTT – redox cycling H2O2 generation, 1 mM DTT, dose response, artefact control, biochemical, 1.0 mM DTT, Cdc25B catalytic domain | 30 tested, under 10 active | cell-free redox cycling H2O2 generation | shares compounds with Cdc25B inh | EC50, µM | AID 683, 2007; in the data active = EC50 below about 50 µM
# Redox H2O2 – redox cycling hydrogen peroxide production, dose response, artefact control, biochemical, probe assessment | shares compounds with DUSP1 inh | Redox cycling H2O2 generation, DTT, phenol red/HRP | EC50, µM | 60 tested, under 10 active; call rule not given here
# BAP1 inh confirm – BAP1 deubiquitinase inhibitors, hit retest, confirmation, orthogonal assay, biochemical, Ub-ethyl ester substrate, HPLC readout | shares compounds with BAP1 block | purified BAP1, Ub-ethyl ester hydrolysis; stronger effect = lower value | % of control activity, % at 20 µM | 310 compounds, 8% hits | AID 753, 2007;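 active = percent of control activity at or below 60%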
# Numbers stand for hits; n = inactive; x = not tested or not shown; + = active, no number.
SMILES,BAP1 block,DUSP1 inh,Cdc25B inh,Hsp90 inh,others
O=C(CN1C(=O)CN=C(c2ccccc2)c2ccccc21)NCc1ccco1,n,n,n,n,
O=C(Nc1ccc(Br)cc1C(=O)c1ccccc1)c1ccc(S(=O)(=O)N2CCOCC2)cc1,n,x,x,x,
O=C(Nc1ccc(Cl)cc1C(=O)c1ccccc1Cl)c1ccc([N+](=O)[O-])s1,n,x,x,x,
O=c1c(Cl)c(Cl)[nH]c(Cl)c1Cl,n,x,x,x,
CC12CCC(O)CC1=CCC1C2CCC2(C)C(O)C(=Cc3ccc(OC(F)F)cc3)CC12 (configuration not stated),n,x,x,x,
CCn1nc(-c2ccccc2)nc2c(=O)n(C)c(=O)nc1-2,n,97.8,100.9,88.6,Redox 05 DTT=0.731;Redox H2O2 1DTT=1.6;Redox H2O2=13.8
C[C@H]1CCC[C@@H](O)CCC/C=C/c2cc(O)cc(O)c2C(=O)O1,x,n,n,x,
C[C@H]1CCC[C@H](O)CCCCCc2cc(O)cc(O)c2C(=O)O1,n,n,n,87.3,
O=C(Nc1cccnc1)c1c(O)c2c(n(Cc3ccccc3)c1=O)CCCC2,+,n,n,n,BAP1 inh confirm=n
CN(N=O)c1cc(O)ccc1O,n,x,x,98.5,
CCCCn1c(=O)c(C(=O)NCc2ccncc2)c(O)c2ccccc21,+,n,n,n,BAP1 inh confirm=n
COC(=O)c1cc2c(cn1)[nH]c1ccccc12,+,x,x,n,
CCOc1ccc(C(=O)Nc2ccc(Br)cc2C(=O)c2ccccc2)cc1,n,x,x,x,
CCc1nc2ccccc2c(=O)n1-c1ccc(O)cc1,n,x,x,x,
COCCOC(=O)c1c(N)n(Cc2ccco2)c2nc3ccccc3nc12,x,n,n,n,BAP1 inh confirm=n
CCCCNC(=O)c1c(N)n(CCCOC)c2nc3ccccc3nc12,n,n,n,n,Redox H2O2=n
CNc1ccc2oc(C[C@H]3O[C@@]4(CC[C@H]3C)O[C@H]([C@H](C)C(=O)c3ccc[nH]3)[C@H](C)C[C@H]4C)nc2c1C(=O)O,+,x,x,n,
O=C(COc1ccc(Cl)cc1)Nc1ccc(Br)cc1C(=O)c1ccccc1,n,x,x,x,
NC1CCc2cc(O)c(O)cc2C1 (configuration not stated),n,x,x,52.9,
O=C(Nc1ccncc1)c1c(O)c2ccccc2n(Cc2ccccc2)c1=O,n,n,n,n,
COc1ccc(C2=NCC(=O)N(CC(=O)NCc3ccco3)c3sc4c(c32)CCCC4)cc1OC,n,n,56.3,n,

# Screening data: PubChem, several laboratories
